The source of these data is PMC12136788.

Positions count from the first letter of the chain named. In all, about 24,000 sequences were measured (“enrichment r”: median about 0.99, highest 2% from about 3.7 on). The sample holds the highest values, similar sequences and a random draw of the others, so the mix is not that of the screen.

T1: UNK ZnF1-3 (human, UniProt Q9C0B0 31-174)
T1 sequence: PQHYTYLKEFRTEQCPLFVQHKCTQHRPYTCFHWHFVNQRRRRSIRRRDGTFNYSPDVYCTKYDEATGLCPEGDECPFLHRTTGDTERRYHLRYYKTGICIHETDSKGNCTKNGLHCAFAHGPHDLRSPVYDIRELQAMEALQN

B1: chr1:220276048:220276049:+_ENSG00000067704_ENST00000302637|hu_hu|hu_hu_hu_mus_True|8_58 (ssRNA)
RNA: GGGAGUUCUACAGUCCGACGAUCGCAAAUUGCCUGGUUGGCGGGAAUUGUCCAAGGCUGGGUGGUCCAAACUAAAAUACUAACAGGGGAUGAGGCAUCUGUAAGAGACUCCAACUUCGGAGGAGGUUUUAAGAGAGGGAAUCUCAACAGAGGAUUGAGCAUCA
B2: chr5:141234466:141234467:-_ENSMUSG00000000149_ENSMUST00000000153|mus_mus|FALSE|FALSE (ssRNA)
RNA: GGGAGUUCUACAGUCCGACGAUCAGGACAAUAGUCAAGGGUAACAGUGAAAUUAAAAUUAAAAAAAAAAAUACAAACGCCUAAGGUCUGGGAGAAACCUGACUACAAUCUACGUGGAGAAACUUGUAAAUGACUCCAGCCUGGCAACAGAGGAUUGAGCAUCA
B3: chr1:220276048:220276049:+_ENSG00000067704_ENST00000302637|hu_hu|hu_hu_hu_mus_True|1_38 (ssRNA)
RNA: B1 RNA with U77C, A78G, G100A, U127C, U129C, A131G, A135G, G138A, C142U
B4: chr20:21346065:21346066:+_ENSG00000088930_ENST00000377191|hu_hu|FALSE|FALSE (ssRNA)
RNA: GGGAGUUCUACAGUCCGACGAUCUCCUGGAAGCAUUACAGCUUUAAAAAUGUAAUCUUCAGCAAACUGUGGGUCUUUAAAAUUAAUACUGACUACAGUGUUCUGUGUCAGAUCCCUUAACAUAGGAACAGGAGAACAUACUAUCAACAGAGGAUUGAGCAUCA
B5: chr2:9570881:9570882:+_ENSG00000119203_ENST00000238112|hu_mus|hu_hu_hu_mus_False|28_58 (ssRNA)
RNA: GGGAGUUCUACAGUCCGACGAUCACUUGUCUUCUGAAGGAACCAGGGCAGGGCUCCACAGUGAUCCAAAUGGAAAUGACUAAUUAACAGAAGGUCGAUCUCAGCUGGGUCAAUUAAGUCAAUGUAAGGAAGGGCAUCCAUUCCCAACAGAGGAUUGAGCAUCA
B6: chr2:114709107:114709108:+_ENSG00000115091_ENST00000536059|hu_mus|FALSE|FALSE (ssRNA)
RNA: GGGAGUUCUACAGUCCGACGAUCAGAGAGGACAAUGUUCUUGUAGAGAGGACGCCGGACAUCAAUGGGGCAAUUCUGAAUGACUUCAUCUACAACUUCUGAGAUAGGUUGUGUAAAAUCUGGAUUAGCAAACUCUGGAUGGAACAACAGAGGAUUGAGCAUCA
B7: chr1:220276048:220276049:+_ENSG00000067704_ENST00000302637|hu_hu|hu_hu_hu_mus_True|8_28 (ssRNA)
RNA: B1 RNA with U77C, A78G, C108U, U109G, C114U
B8: chr1:220276048:220276049:+_ENSG00000067704_ENST00000302637|hu_hu|hu_hu_hu_mus_True|48_78 (ssRNA)
RNA: GGGAGUUCUACAGUCCGACGAUCGCAAAUUGCCUGGUUGGCGGGAAUUGUCCAAGGUUGUGUGGUCCAAACUAAAACGCUAACAGGAGAUGAACCAUCUGUAAGAGACUCCAACUUCGGAGGAGGUCUCAGGAGGGGGAAUCUCAACAGAGGAUUGAGCAUCA
B9: chr1:59924863:59924864:+_ENSMUSG00000067336_ENSMUST00000087435|mus_hu|FALSE|FALSE (ssRNA)
RNA: GGGAGUUCUACAGUCCGACGAUCGCUGCCAAAUUUUAGCCGGGGCUCUUUUGUUGAAUUUUUGGUGUUCAAAGGCAAACUAGUAGGUCUCUUGGGAAGGUUCUGCUGCUUGGGGAGAGGAUAGAUCUGAGUAGGCAGAACAUCCAACAGAGGAUUGAGCAUCA
B10: chr17:13115065:13115066:+_ENSMUSG00000068039_ENSMUST00000151287|mus_hu|motif|central (ssRNA)
RNA: GGGAGUUCUACAGUCCGACGAUCAAUAGUUGCUCCAGAAGCUUUGGCAAUGCGUUUAAGGUCCCUUUUUAAAACUCUUCGGACUGCCAUAGCACCAGCCUCCACAAAAUACUUCAGACACAUAUCAUCAAUUCCACCAGUGGUCAACAGAGGAUUGAGCAUCA
B11: chr7:112906983:112906984:-_ENSMUSG00000036862_ENSMUST00000078482|mus_mus|FALSE|FALSE (ssRNA)
RNA: GGGAGUUCUACAGUCCGACGAUCUGGGGAGAUAACUGGAGUCCCUGGUGGUGCAUUUUCACGGAGCACAGCCUCACUACUAGUUCUGGGAAAGCGGGGUCCACGCUCAGGCUCUCCCUGUAUUCCAACAACGACCACACCAGUCAACAGAGGAUUGAGCAUCA
B12: chr12:48362563:48362564:+_ENSG00000134291_ENST00000256686|hu_hu|hu_hu_hu_mus_False|18_58 (ssRNA)
RNA: GGGAGUUCUACAGUCCGACGAUCUCCGUCAAGCCCUUCGAUAGACCCUUGCGGGGGAAACUGUAAUCACUUUGUAUUUCUAAAAAAAAGAAACGCCAAAAACUUUCCAAAAAGCGGUUCAAAAAGCAGGCGGGAGGGGGAGGUCAACAGAGGAUUGAGCAUCA
B13: chr4:140556289:140556290:+_ENSMUSG00000036622_ENSMUST00000037055|mus_mus|mus_mus_mus_hu_False|18_68 (ssRNA)
RNA: GGGAGUUCUACAGUCCGACGAUCGAUGGAGCUCACCAGGCCCCCUUUUGCCGUGCAGAACCCUGUGCGAGUCACCACUGCCAGGACGUGCGGUCCCACAUAGGCCCGGGCCUGCAAAAUGAGGGUGCCGCAGAAGAGUGUGUGCAACAGAGGAUUGAGCAUCA
B14: chr2:176857141:176857142:-_ENSG00000144320_ENST00000272748|hu_hu|motif|central (ssRNA)
RNA: GGGAGUUCUACAGUCCGACGAUCUUUUUGUAAUCUCUGAUUUUUUUCCCUAAAUUCUUCCAAUGCUUGAAUUUCCUUAUCGGUACUUUCUAGAACUUCUACAGUUGAAGGUUUUGUCCUCCAUCGAGAAAAUAAUCCACCCAUCAACAGAGGAUUGAGCAUCA
B15: chr4:144461564:144461565:+_ENSG00000153147_ENST00000283131|hu_hu|motif|central (ssRNA)
RNA: GGGAGUUCUACAGUCCGACGAUCCCUCCCUUGUUGAAUGACUAUUGAAUCCAGUCUGAGUUUCAUCUCAGCACGUUCGGCGGUUCUUUCUUCUACAGUGUUAUCAGUUAUAAAGCGGAACACUCUGACUGUCUUAGUCUGCCCCAACAGAGGAUUGAGCAUCA
B16: chr12:493273:493274:-_ENSG00000073614_ENST00000399788|hu_mus|hu_hu_hu_mus_False|28_108 (ssRNA)
RNA: GGGAGUUCUACAGUCCGACGAUCUUUUCUCUCUACCACAGGGAUCUUCAAUGUAGAUCCUUGAAGUUCCCAAAAUUUUGCCAGUUGAUCCAAGAAGUCCAAUCUUACUCUGGUCAUUGCCUCAAGUUCAUUCAGGCGCUGGACCAACAGAGGAUUGAGCAUCA

The assay deals with T1, UNK ZnF1-3. Description: nsRBNS (natural sequence RNA bind-n-seq); RBNS binding buffer (assumed for nsRBNS): 25 mM Tris pH 7.5, 150 mM KCl, 3 mM MgCl2, 0.01% Triton X-100, 500 ug/ml BSA, 20 U/ml SUPERase-In, 4 C; UNK is unkempt and MSI1 is Musashi-1; names of the RNAs are library labels; protein concentration not given here; high values mean tight binding.
Consider B1, for which the binding signal worked out at 3.69 enrichment R.
B2 registered a binding signal of 14.8 enrichment R.
Consider B3, for which the binding signal was 3.48 enrichment R.
As for B4, the binding signal was 1.24 enrichment R.
Consider B5, for which the binding signal was 1.47 enrichment R.
Regarding B6, the binding signal was 1.28 enrichment R.
B7: the binding signal was 2.55 enrichment R.
For the molecule B8, the binding signal stood at 1.31 enrichment R.
The molecule B9 showed a binding signal of 1.44 enrichment R.
For the molecule B10, the binding signal is 1.25 enrichment R.
On to B11, for which the binding signal worked out at 0.989 enrichment R.
B12: the binding signal was 1.93 enrichment R.
In the case of B13 it was 0.954 enrichment R; in that of B14, 0.655 enrichment R.
As to B15, the binding signal amounted to 0.923 enrichment R.
Consider B16, for which the binding signal is 0.902 enrichment R.
